# Results with a measured potency or affinity are listed apart. A number with no mark means an inactive call. No rule for the calls is given here.
# Assay: HEK293 cell cytotoxicity, dose response, cytotoxicity control, plate reader, cherry-picked samples (AID 743446)
# Settings: hits give low values; at 26 µM unless noted
row,SMILES,max activity
1,CCNC(=S)NNC(=O)c1cc(-c2ccc(OCC)cc2)nc2ccccc12,15.8% [at 0.05 µM]
2,O=C(Nc1cccc(C(=O)O)c1)Nc1ccc2c(c1)OCO2,-18.7% [at 0.195 µM]
3,COc1ccc(-c2cc3nc(CCl)[nH]c(=O)c3s2)cc1,-60.9%

# — PubChem BioAssay AID743446 (Broad Institute, 2014)
